PubChem BioAssay
The source made the active and inactive calls.

Legend:
[1] = molecular target: NADPH oxidase 4 (Homo sapiens) (UniProt Q9NPH5); assay: compounds shifting NOX4 Amplex Red fluorescence – cell-based, HEK293-NOX4, tetracycline-induced, NOX inhibitor project, primary screen (AID 1160); conditions: HEK293-NOX4, Amplex Red H2O2 fluorescence, 45 min; higher = more signal, called active from +8 up or from −8 down
[2] = molecular target: NADPH oxidase 5 (Homo sapiens) (UniProt Q96PH1); assay: compounds shifting NOX5 Amplex Red fluorescence – cell-based, HEK293-NOX5, NOX inhibitor project, primary screen (AID 1161); conditions: HEK293-NOX5, ionomycin, 45 min, higher = more signal
Sequence of NADPH oxidase 5 (Homo sapiens) (Q96PH1 whole entry, looked up): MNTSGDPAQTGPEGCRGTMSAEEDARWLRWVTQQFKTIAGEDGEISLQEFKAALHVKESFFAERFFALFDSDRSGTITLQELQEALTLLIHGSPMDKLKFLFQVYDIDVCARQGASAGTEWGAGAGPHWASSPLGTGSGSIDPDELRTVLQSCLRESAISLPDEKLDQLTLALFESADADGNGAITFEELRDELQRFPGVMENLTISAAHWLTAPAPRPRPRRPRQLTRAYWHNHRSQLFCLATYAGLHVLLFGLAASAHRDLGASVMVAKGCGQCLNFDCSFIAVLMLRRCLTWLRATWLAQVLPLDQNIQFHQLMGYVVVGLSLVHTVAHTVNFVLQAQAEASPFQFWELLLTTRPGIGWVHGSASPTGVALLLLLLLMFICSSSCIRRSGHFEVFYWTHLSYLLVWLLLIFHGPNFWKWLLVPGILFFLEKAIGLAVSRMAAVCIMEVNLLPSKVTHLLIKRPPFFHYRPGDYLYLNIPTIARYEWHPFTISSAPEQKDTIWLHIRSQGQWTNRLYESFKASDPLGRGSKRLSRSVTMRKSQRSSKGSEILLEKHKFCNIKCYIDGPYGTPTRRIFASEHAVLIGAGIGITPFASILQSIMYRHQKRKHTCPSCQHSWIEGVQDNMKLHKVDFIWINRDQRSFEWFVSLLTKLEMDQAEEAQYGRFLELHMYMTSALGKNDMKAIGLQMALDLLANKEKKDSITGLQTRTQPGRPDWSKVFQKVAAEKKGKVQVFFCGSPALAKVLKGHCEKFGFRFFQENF

[3] = compound effects on lung adenocarcinoma cell viability – A549, calcein-AM fluorescence, 48 h, basal, profiling panel (AID 1162); conditions: higher = more signal; note: test concentration not given here
[4] = compound effects on differentiated 3T3-L1 adipocyte viability – cell-based, 3T3-L1 adipocytes, calcein-AM fluorescence, 48 h, basal, profiling panel (AID 1163); conditions: 3T3-L1 adipocytes viability, higher = more signal; note: test concentration not given here
[5] = compound effects on hepatocellular carcinoma cell viability – HepG2, calcein-AM fluorescence, 48 h, basal, profiling panel (AID 1164); conditions: higher = more signal; note: test concentration not given here
[6] = compound effects on multiple myeloma cell viability – MM1S, calcein-AM fluorescence, 48 h, basal, profiling panel (AID 1165); conditions: higher = more signal; note: test concentration not given here
[7] = calcein-AM signal in unstimulated myeloma cells – cell-based, calcein-AM fluorescence, 48 h, PK04 Diversity Set, profiling panel (AID 1166); conditions: RPMI8226 myeloma viability, higher = more signal;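 note: cells grown under basal conditions without added stimulus; test concentration not given here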
[8] = JC-1 mitochondrial signal, unstimulated HepG2 cells – cell-based, JC-1 fluorescence, 24 h, 100 nL compound, profiling panel (AID 1167); conditions: HepG2 mitochondrial potential, higher = more signal; note: test concentration not given here
[9] = JC-1 mitochondrial signal, unstimulated adipocytes – cell-based, JC-1 fluorescence, 3T3-L1 adipocytes, 24 h, 100 nL compound, profiling panel (AID 1168); conditions: JC-1 mitochondrial fluorescence, higher = more signal, called active from +8 up or from −8 down; note: test concentration not given here
[10] = JC-1 mitochondrial signal, unstimulated myeloma cells – cell-based, JC-1 fluorescence, RPMI8226, 24 h, 100 nL compound, profiling panel (AID 1169); conditions: JC-1 mitochondrial potential fluorescence, higher = more signal; note: test concentration not given here
[11] = JC-1 mitochondrial signal, unstimulated MM1S myeloma – cell-based, JC-1 fluorescence, 24 h, 100 nL compound, profiling panel (AID 1170); conditions: MM1S mitochondrial potential, higher = more signal; note: test concentration not given here
[12] = resazurin metabolic signal in A549 cells – cell-based, resazurin fluorescence, 24 h, PK04 Diversity Set, profiling panel (AID 1171); conditions: A549 viability, higher = more signal, called active from +8 up or from −8 down; note: test concentration not given here
[13] = resazurin metabolic signal in HepG2 cells – cell-based, resazurin fluorescence, 24 h, PK04 Diversity Set, profiling panel (AID 1172); conditions: HepG2 viability, higher = more signal; note: test concentration not given here
[14] = budding yeast growth changes without added modifier – OD600, strain BY4716, 24 h, basal condition, primary screen (AID 1173); conditions: S. cerevisiae BY4716 growth, OD600, 24 h; higher = more signal, called active from +8 up or from −8 down
[15] = viability profiling in MM1S myeloma cells – cell-based, resazurin fluorescence, basal, 24 h, PK04 Diversity Set, profiling panel (AID 1174); conditions: higher = more signal, called active from +8 up or from −8 down; note: test concentration not given here
[16] = molecular target: Dihydroorotate dehydrogenase (quinone), mitochondrial (Plasmodium falciparum (isolate 3D7)) (UniProt Q08210); assay: inhibition of P. falciparum DHODH – biochemical, C-terminal His tag, absorbance 600 nm, primary screen (AID 1175); conditions: PfDHODH enzyme, DCIP absorbance 600 nm; higher = more signal, called active from +8 up or from −8 down;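 note: recombinant parasite enzyme with a five histidine tag at its C terminus; test concentration not given here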
Sequence of Dihydroorotate dehydrogenase (quinone), mitochondrial (Plasmodium falciparum (isolate 3D7)) (Q08210 whole entry, looked up): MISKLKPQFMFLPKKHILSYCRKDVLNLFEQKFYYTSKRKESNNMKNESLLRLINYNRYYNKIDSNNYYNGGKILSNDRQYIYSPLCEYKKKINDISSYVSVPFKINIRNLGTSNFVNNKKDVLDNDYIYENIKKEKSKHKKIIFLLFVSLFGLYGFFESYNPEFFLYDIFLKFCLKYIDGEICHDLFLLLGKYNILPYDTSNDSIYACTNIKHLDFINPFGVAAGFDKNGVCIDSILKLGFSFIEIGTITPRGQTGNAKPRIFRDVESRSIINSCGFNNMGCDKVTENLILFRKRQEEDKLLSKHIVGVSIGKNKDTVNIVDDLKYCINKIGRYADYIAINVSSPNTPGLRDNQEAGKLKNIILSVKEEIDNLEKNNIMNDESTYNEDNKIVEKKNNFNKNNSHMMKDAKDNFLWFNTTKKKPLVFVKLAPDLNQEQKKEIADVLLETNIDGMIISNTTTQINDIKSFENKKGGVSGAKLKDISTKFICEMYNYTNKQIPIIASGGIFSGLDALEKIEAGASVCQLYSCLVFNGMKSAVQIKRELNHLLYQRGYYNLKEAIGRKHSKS

[17] = growth modulation of vineyard yeast isolate – strain RM11-1a, OD600, basal, 24 h, primary screen (AID 1177);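 note: cultures grown under basal conditions with no added stressor; test concentration not given here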; conditions: S. cerevisiae RM11-1a growth, OD600, 24 h; higher = more signal, called active from +8 up or from −8 down
[18] = growth of efflux-deficient E. coli DRC39 – strain DRC39, OD650, 24 h, E. coli filamentation inducers, primary screen (AID 1178);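 note: growth measured as culture turbidity by optical density at 650 nm; test concentration not given here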; conditions: E. coli DRC39 acrAB, higher = more signal, called active from +8 up or from −8 down
[19] = growth of efflux-deficient E. coli DRC39 – strain DRC39, OD650, 48 h, E. coli filamentation inducers, primary screen (AID 1179);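 note: screen aims at cell division blockers that make cells filament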; conditions: E. coli DRC39 delta-acrAB growth, higher = more signal, called active from +8 up or from −8 down
[20] = viability profiling in RPMI8226 myeloma cells – cell-based, resazurin fluorescence, basal, 24 h, PK04 Diversity Set, profiling panel (AID 1180); conditions: higher = more signal;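 note: RPMI8826 multiple myeloma cell line at 5000 cells per well; test concentration not given here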

Sequence of NADPH oxidase 4 (Homo sapiens) (Q9NPH5 whole entry, looked up): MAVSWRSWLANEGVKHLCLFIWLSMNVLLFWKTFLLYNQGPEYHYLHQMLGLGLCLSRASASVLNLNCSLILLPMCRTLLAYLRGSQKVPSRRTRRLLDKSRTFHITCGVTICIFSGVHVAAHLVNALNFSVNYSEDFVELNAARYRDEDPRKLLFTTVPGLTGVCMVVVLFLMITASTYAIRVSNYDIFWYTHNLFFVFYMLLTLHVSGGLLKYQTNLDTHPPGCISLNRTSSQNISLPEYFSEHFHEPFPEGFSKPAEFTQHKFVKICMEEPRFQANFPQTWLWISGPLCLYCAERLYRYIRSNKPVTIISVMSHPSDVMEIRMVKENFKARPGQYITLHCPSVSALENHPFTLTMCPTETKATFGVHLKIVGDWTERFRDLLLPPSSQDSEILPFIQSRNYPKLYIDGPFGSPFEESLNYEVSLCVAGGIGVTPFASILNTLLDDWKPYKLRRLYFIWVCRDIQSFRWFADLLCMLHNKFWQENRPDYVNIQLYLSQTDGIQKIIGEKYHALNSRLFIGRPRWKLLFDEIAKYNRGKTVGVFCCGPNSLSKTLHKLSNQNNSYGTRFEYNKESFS

SMILES	z-score [1]	z-score [2]	z-score [3]	z-score [4]	z-score [5]	z-score [6]	z-score [7]	z-score [8]	z-score [9]	z-score [10]	z-score [11]	z-score [12]	z-score [13]	z-score [14]	z-score [15]	composite z-score [16]	z-score [17]	z-score [18]	z-score [19]	z-score [20]
C=C(/C(=C/C[C@H](OC(=O)c1ccncc1)c1cccc(OCCO)c1)c1cc(C(=O)OC)ccc1OC)C(C)C	0.0371 (inactive)	-1.71	0.396	1.7	-0.712	-0.026	0.566	2.15	0.746 (inactive)	0.0166	0.343	2.01 (inactive)	0.731	-0.177 (inactive)	1.8 (inactive)	-0.494 (inactive)	-1.06 (inactive)	1.17 (inactive)	0.196 (inactive)	0.987
C=C(COC)C(=O)CC[C@H](OC(=O)c1ccccc1-c1ccccc1C(=O)O)c1ccccc1OCCO	0.0678 (inactive)	-1.57	0.341	0.819	-0.927	-1.41	0.0361	0.618	0.819 (inactive)	-0.437	0.24	0.283 (inactive)	0.365	-1.26 (inactive)	0.732 (inactive)	-1.46 (inactive)	-0.524 (inactive)	1.54 (inactive)	0.515 (inactive)	0.439
C=C(C1=CCN(S(=O)(=O)c2ccc(C)cc2)C1)[C@@H](OC(C)=O)[C@@H]1CCCN1S(=O)(=O)c1ccccc1[N+](=O)[O-]	-1.36 (inactive)	0.69	-0.498	1.9	-3.37	-3.21	-4.14	1.04	0.496 (inactive)	-1.21	-2.86	0.0974 (inactive)	0.174	-0.372 (inactive)	-7.03 (inactive)	1 (inactive)	1.39 (inactive)	2.93 (inactive)	1.38 (inactive)	-4.54
C=CCNC(=O)[C@@H]1[C@H]2C(=O)O[C@H](c3ccccc3)[C@H](c3ccccc3)N2[C@H](c2ccc(O)cc2)[C@@]12C(=O)Nc1ccccc12	-1.9 (inactive)	-1.37	0.106	2.33	0.869	0.306	-2.6	-0.581	0.889 (inactive)	-0.824	1.31	0.679 (inactive)	-0.696	-0.146 (inactive)	0.634 (inactive)	-0.132 (inactive)	0.87 (inactive)	0.874 (inactive)	0.634 (inactive)	0.812
C=C(COC)/C(=C/C[C@H](OC(C)=O)c1cccc(OCCO)c1)c1cc(C(=O)OC)ccc1OC	0.00567 (inactive)	-3.06	-0.344	0.81	-2.15	0.0939	-1.1	0.616	1.88 (inactive)	-0.252	0.471	-1.03 (inactive)	-0.231	-17.6 (active)	0.975 (inactive)	-9.35 (active)	-21.4 (active)	1.24 (inactive)	0.802 (inactive)	0.59
CN(C)CCCC[C@@H]1NC(=O)[C@@H]2C[C@H](C(=O)NCCCCCNC(=O)CS)[C@H](c3cccc(OCCO)c3)N2C1=O	0.366 (inactive)	2.19	-0.459	1.56	-1.33	-0.669	-0.348	0.902	0.533 (inactive)	0.526	0.249	-0.42 (inactive)	-0.0484	-1.86 (inactive)	0.78 (inactive)	-1.83 (inactive)	-2.53 (inactive)	0.431 (inactive)	-0.248 (inactive)	0.608
O=C1c2ccccc2[C@](Cc2ccccc2I)(C(=O)O)[C@H](c2ccc(CO)cc2)N1Cc1ccccc1Cl	0.57 (inactive)	2.39	1.32	1	-0.504	-0.089	-1.18	-0.172	0.571 (inactive)	-0.565	0.295	0.177 (inactive)	0.722	-2.78 (inactive)	1.34 (inactive)	-0.812 (inactive)	-1.29 (inactive)	-0.0031 (inactive)	-0.11 (inactive)	0.601
C=C(C(=O)CC[C@@H](OC(C)=O)c1ccccc1OCCO)C(C)C	-0.759 (inactive)	-2.43	-0.646	-0.161	-0.9	-0.951	0.0365	-0.75	0.544 (inactive)	-0.0109	0.0542	0.788 (inactive)	0.166	-13 (active)	0.932 (inactive)	-3.59 (inactive)	0.0933 (inactive)	1.33 (inactive)	0.928 (inactive)	1.57
NC(=O)N1C(=O)C2C(C1=O)C1C=C(c3ccc(CO)cc3)C2C(C2CC2)N1Cc1cc2c(cc1Br)OCO2 (stereo not given)	1.48 (inactive)	-0.201	0.485	1.32	-0.282	-0.767	-1.11	1.26	1.44 (inactive)	-0.3	0.463	0.761 (inactive)	0.627	-3.17 (inactive)	0.814 (inactive)	-0.692 (inactive)	-1.02 (inactive)	1.36 (inactive)	0.422 (inactive)	0.298
C/C=C/[C@@H](CCn1cc(CCO[Si](C(C)C)(C(C)C)C(C)C)nn1)[Si](C)(C)c1ccc(OC)cc1	0.0135 (inactive)	-0.497	1.74	0.925	0.359	-1.17	-1.21	3.71	1.12 (inactive)	0.236	2.03	7.86 (inactive)	4.46	-2.21 (inactive)	1.91 (inactive)	-1.14 (inactive)	-4 (inactive)	2.42 (inactive)	1.89 (inactive)	5.22
CC(C)C[C@@H]1NC(=O)[C@@]23C(=O)N[C@@H](Cc4ccccc4)C2[C@H](C)[C@@]2(C)O[C@H]2C3/C=C/CC/C=C/CNC(=O)[C@@H](C)NC1=O (stereo not given in full)	0.24 (inactive)	-0.181	0.421	1.98	-0.309	0.827	-0.386	1.82	0.918 (inactive)	-0.205	2.11	-0.613 (inactive)	-0.589	-1.92 (inactive)	0.603 (inactive)	0.596 (inactive)	-0.209 (inactive)	2.5 (inactive)	1.34 (inactive)	0.866
COC(=O)C1=CC(c2ccc(CO)cc2)=CC(C2CC2)N(C)C=C1C(=O)OC (stereo not given)	-0.0178 (inactive)	-1.69	0.981	1.31	0.295	1.07	-0.503	1.47	0.935 (inactive)	0.515	1.12	0.419 (inactive)	0.578	-2.82 (inactive)	0.833 (inactive)	-0.782 (inactive)	-3.29 (inactive)	0.983 (inactive)	1.28 (inactive)	0.842
CCOC(=O)C[C@H]1[C@H](OC(=O)c2ccc(-c3ccccc3)cc2)[C@@H](NC(=O)C2CCCCC2)c2cc(OCCCO)ccc2N1C(=O)c1ccc2ccccc2n1	1.3 (inactive)	1.94	1.23	1.25	-0.0303	0.881	0.179	2.69	1.82 (inactive)	-0.953	0.717	1.02 (inactive)	1.24	-0.275 (inactive)	1.22 (inactive)	0.478 (inactive)	-1.33 (inactive)	1.56 (inactive)	0.999 (inactive)	0.509
CCCCC(=C=CC[C@H](O)c1cccc(OCCO)c1)CCO	0.362 (inactive)	-1.64	1.13	1.07	-0.693	-1	-0.257	0.733	0.439 (inactive)	0.12	-0.0531	1.7 (inactive)	0.529	-1.41 (inactive)	1.31 (inactive)	-0.802 (inactive)	-0.114 (inactive)	1.3 (inactive)	0.749 (inactive)	0.837
COc1ccc(C(=O)Nc2cccc(CN3C(=O)[C@@]4(O[C@@H](CCO)[C@H]([Si](C)(C)c5ccc(OC)cc5)[C@H]4C)c4ccccc43)c2)cc1	-2.83 (inactive)	-2.96	-3.95	-0.301	-4.74	-2.7	-4.46	-1.97	2.77 (inactive)	-0.972	-2.36	-5.62 (inactive)	-6.42	-3.58 (inactive)	-9.06 (active)	-0.873 (inactive)	2.06 (inactive)	2.75 (inactive)	1.55 (inactive)	-6.22
CCOC(=O)C[C@H]1[C@H](OC(=O)c2ccc(-c3ccccc3)cc2)[C@@H](NC(=O)c2ccccc2)c2cc(OCCCO)ccc2N1C(=O)c1ccccc1	1.32 (inactive)	3.5	0.769	1.54	-0.159	1.11	-0.132	3.28	0.318 (inactive)	0.709	1.38	-0.325 (inactive)	0.643	-1.34 (inactive)	1.83 (inactive)	0.594 (inactive)	-1.37 (inactive)	1.76 (inactive)	1 (inactive)	0.815
